Reference: PubChem BioAssay (NCATS)
Results filed as inconclusive are left out. Calls of active or inactive are those of the source. Unless noted, the call rests on the fitted dose curve; in most records, active means well fitted curve in the direction sought with a large enough effect; inconclusive means small, poorly fitted or top-dose-only effect, or another doubt; inactive means no such curve, though single readings can be large; an effect the other way counts as inactive or inconclusive.

Assays:
[1] = molecular target: Cytochrome P450 1A2 (Homo sapiens) (UniProt P05177); assay: p450-cyp1a2 (AID 410; calls by dose curve; further: potency means the concentration at half of the fitted maximal effect)
Outline: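 Read-out is luminescence from luciferin produced by CYP1A2 demethylation of Luciferin-ME (100uM, at Km). Detection reagent stopped the 60 min NADPH-dependent reaction; signals were normalized to 57 uM furafylline.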

[2] = molecular target: Mitogen-activated protein kinase 10 (Mus musculus) (UniProt Q61831); assay: JNK3 AlphaScreen Assay (AID 530; active means well fitted curve in either direction with a large enough effect, not every such curve was filed as active;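 further: kinase came from lysate of stimulated human HepG2 cells; signal reports phosphorylation of biotinylated GST-cJun 1-79 at Ser73 with 10 µM ATP; series mostly up to about 57 µM; on the % scale 0 is the no-effect control and ±100 the full control effect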)
Outline: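 Kinase buffer: 20 mM Tris-HCl pH 7.6, 10 mM MgCl2, 1 mM DTT, 0.1 mM Na3VO4, 0.01% Tween-20; ATP 10 uM. Substrate biotin-GST-cJun(1-79), enzyme from activated HepG2 lysates. Detection by Ser73 phospho-antibody AlphaScreen.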

[3] = molecular target: Cytochrome P450 2C9 (Homo sapiens) (UniProt P11712); assay: qHTS Assay for Inhibitors and Substrates of Cytochrome P450 2C9 (AID 883); further: nearly all actives have a fitted effect of over 60% in size; further: potency means the concentration at half of the fitted maximal effect
Outline: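 Turnover of Luciferin-H (100uM, KM) by 10nM human CYP2C9 was measured over 60 min at 37C with NADPH regeneration; inhibitors and some substrates reduce luminescence. Data normalized to sulphaphenazole 57uM.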

[4] = molecular target: Cytochrome P450 3A4 (Homo sapiens) (UniProt P08684); assay: qHTS Assay for Inhibitors and Substrates of Cytochrome P450 3A4 (AID 884); further: nearly all actives have a fitted effect of over 50% in size; further: potency means the concentration at half of the fitted maximal effect
Outline: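 Luminescent readout of luciferin produced by CYP3A4 (20 nM) dealkylation of Luciferin-PPXE, 25 uM (its KM). NADPH-driven reaction ran 60 min at RT after 10 min compound preincubation; data scaled to 57 uM ketoconazole as 100% inhibition.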

[5] = molecular target: Cytochrome P450 3A4 (Homo sapiens) (UniProt P08684); assay: qHTS Assay for Activators of Cytochrome P450 3A4 (AID 885); further: nearly all actives have a fitted effect of over 65% in size
Outline: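 Luminescent readout of luciferin formed from 25 uM Luciferin-PPXE (KM level) by 20 nM CYP3A4 in 200 mM KPO4, with 60 min NADPH-driven reaction at room temperature after 10 min compound exposure. Ketoconazole (57 uM) defined 100% inhibition.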

[6] = molecular target: Cytochrome P450 2D6 (Homo sapiens) (UniProt P10635); assay: qHTS Assay for Inhibitors and Substrates of Cytochrome P450 2D6 (AID 891); further: nearly all actives have a fitted effect of over 60% in size; further: potency means the concentration at half of the fitted maximal effect
Outline: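 Luminescent read-out of luciferin formed by 5 nM human CYP2D6 demethylating 30 uM Luciferin-ME EGE (Km level) over 60 min at room temperature after NADPH regeneration addition. Data normalized to full inhibition by 1.43 uM quinidine.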

[7] = molecular target: Cytochrome P450 2C19 (Homo sapiens) (UniProt P33261); assay: qHTS Assay for Inhibitors and Substrates of Cytochrome P450 2C19 (AID 899); further: nearly all actives have a fitted effect of over 60% in size; further: potency means the concentration at half of the fitted maximal effect
Outline: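 Reactions contain 5nM enzyme, 10uM Luciferin-H EGE (KM) and 50mM KPO4; compound preincubates 10 min at 37C, NADPH regeneration starts turnover for 60 min. Luminescence after detection reagent gives activity.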

[8] = molecular target: DNA dC->dU-editing enzyme APOBEC-3G (Homo sapiens) (UniProt Q9HC16); assay: qHTS for inhibitors of Vif-A3G interactions: Validation (AID 588379); further: 0% is about no effect
Outline: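 Yellow fluorescence (Ex 488, Em 500-530) of Vif-coexpressing HeLa A3G-eYFP cells, scanned by Acumen cytometer, reports blocked A3G degradation. Cells plated at 700/well overnight at 37 deg C before compound addition, then a further overnight compound incubation at 37 deg C.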

[9] = system: Zika virus NS2B-NS3 protease; assay: Primary screen GU AMC qHTS for Zika virus inhibitors (AID 1347154); further: nearly all actives have a fitted effect of over 70% in size; further: potency means the concentration at half of the fitted maximal effect
Outline: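 Fluorogenic AMC-substrate cleavage by noncovalent NS2B-NS3 protease complex (25 nM, pH 8.0 Tris buffer with Tween 20) followed for 15 minutes at room temperature (~20% conversion). Percent inhibition from ex340/em450 signal change, fitted by 4-parameter Hill equation.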

[10] = molecular target: Glucocorticoid receptor (Homo sapiens) (UniProt P04150); assay: GR-GFP Redistribution (AID 450;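 active means compounds whose dose series gives a full or clear partial fitted curve of increased nuclear translocation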; further: potency means the concentration at half of the fitted maximal effect); settings: U2OS GR-GFP nuclear translocation, laser cytometry, 2 h
[11] = molecular target: Glucocorticoid receptor (Homo sapiens) (UniProt P04150); assay: GR-EFC Redistribution (AID 451; calls by dose curve; further: potency means the concentration at half of the fitted maximal effect); settings: CHO-K1 GR-EFC translocation, beta-gal luminescence, 2 h
Outline: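 Translocation of GR-ED fusion to nuclear EA restores b-gal, read by luminescence after 1 h room-temperature detection. Engineered CHO-K1 biosensor cells, 1,000/well, exposed 2 h at 37 C to titrations up to 46 uM final.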

[12] = molecular target: Ubiquitin carboxyl-terminal hydrolase 1 (Homo sapiens) (UniProt O94782); assay: Inhibitors of USP1/UAF1: Pilot qHTS (AID 504865); further: nearly all actives have a fitted effect of over 35% in size; further: potency means the concentration at half of the fitted maximal effect
Outline: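 Enzyme-free wells gave the negative control, while test wells held 1nM USP1/UAF1 preincubated with compound for 15 min at room temperature. Ub-Rho at 150nM final started the reaction, and fluorescence at 480/540 nm was recorded kinetically.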

[13] = molecular target: 3',5'-cyclic-AMP phosphodiesterase 4B (Homo sapiens) (UniProt Q07343); assay: qHTS Assay for Inhibitors of PDE-IV (AID 607; active means well fitted activation curve with a large enough effect in the main read-out, with a control signal flat, not every such curve was filed as active; further: % of control where 0% means no effect)
Outline: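 Cell-based read-out of cAMP via a modified cyclic nucleotide-gated channel and membrane potential dye (535/590 nm) in HEK293 cells expressing PDE4 endogenously. Compounds tested up to 22.9 uM final; 100 uM RO 20-1724 reference.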

[14] = molecular target: N-terminal Xaa-Pro-Lys N-methyltransferase 1 (Homo sapiens) (UniProt Q9BV86); assay: Confirmatory qHTS for Inhibitors of N-terminal methyltransferase 1 (NTMT1): MTaseGlo Assay (AID 1645874);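 further: luminescence from SAH made as NTMT1 methylates SPKRIA peptide using SAM; series mostly up to about 100 µM; 0% = DMSO control and -100% = no-enzyme control; nearly all actives have a fitted effect of over 65% in size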
Outline: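 MTase-Glo luminescence measured SAH formed by 125 nM NTMT1 from 100 uM SAM and 1 uM SPKRIA peptide over 30 min at room temperature, following 15 min compound preincubation. Percent inhibition against no-enzyme and DMSO controls gave 4-parameter Hill fits.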

[15] = Primary qHTS for inhibitors of nuclear receptor binding SET domain protein 2 (NSD2) in an isogenic RCH-ACV NSD2 p.E1099K mutant (9B) (AID 1645876); further: potency means the concentration at half of the fitted maximal effect; nearly all actives have a fitted effect of over 70% in size
[16] = Primary qHTS for inhibitors of nuclear receptor binding SET domain protein 2 (NSD2) in an RCH-ACV wild type WT cells (2C) (AID 1645877); further: potency means the concentration at half of the fitted maximal effect; nearly all actives have a fitted effect of over 70% in size
[17] = molecular target: Glutathione peroxidase 1 (Homo sapiens) (UniProt P07203); assay: Primary qHTS Assay for Inhibitors of Recombinant Selenoprotein Glutathione Peroxidase 1 (GPX1) (AID 1845191); further: on the % scale 0 is the no-effect control and ±100 the full control effect; nearly all actives have a fitted effect of over 65% in size
Outline: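 NADPH consumption tracked by fluorescence at 340/450 nm between t=0 and t=15 min, room temperature. Final mix: 10 nM GPX1, 100 nM glutathione reductase, 1 mM GSH, 0.5 mM NADPH, 0.5 mM cumene hydroperoxide, 0.01% BSA; 30 min compound–enzyme preincubation.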

[18] = molecular target: Phospholipid hydroperoxide glutathione peroxidase GPX4 (Homo sapiens) (UniProt P36969); assay: Primary qHTS Assay for Inhibitors of Recombinant Selenoprotein Glutathione Peroxidase 4 (GPX4) (AID 1845192); settings: outcome: dose series up to 50 µM unless noted; further: series mostly up to about 50 µM; on the % scale 0 is the no-effect control and ±100 the full control effect; nearly all actives have a fitted effect of over 65% in size
Outline: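 NADPH consumption followed by fluorescence at 340/450 nm, t=0 and after 15 min at room temperature. Reaction started with cumene hydroperoxide (0.5 mM final) after 30 min compound–GPX4 preincubation; final 200 nM GPX4, 100 nM GR, 1 mM GSH, 0.5 mM NADPH.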

[19] = qHTS drug screen for cell cycle checkpoint inhibitors in PARPi-resistant BRCA-mutant ovarian cancer cell lines. (AID 1963452; calls by dose curve); settings: PEO1/OlaR viability, CellTiter-Glo luminescence, 96 h, stronger effect = lower value
Outline: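 PEO1, PEO4 and PEO1/OlaR ovarian cancer cells, 600 per well, exposed 96 h at 37C to a dilution series. Viability read by CellTiter-Glo luminescence, normalized to DMSO and empty wells; activity summarized as Z-AUC.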

[20] = molecular target: Guanine nucleotide-binding protein G(i) subunit alpha-1 (Homo sapiens) (UniProt P63096); assay: qHTS Assay for Inhibitors of RGS12 GoLoco Motif Activity (Green Fluorophore) (AID 879);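 further: 0% = labeled peptide with Gαi1 and full inhibition = labeled peptide alone without protein; negative values mean loss of peptide binding seen as reduced polarization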
Outline: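 A drop in FITC polarization marked displacement of the FITC-tagged RGS12 GoLoco peptide (10 nM) from Gαi1 (50 nM). Compounds were incubated 10 min at room temperature in Tris pH 7.5 buffer containing 150 mM NaCl, 0.1 mM GDP and 0.05% NP40; unlabeled peptide titration served as control.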

[21] = qHTS Assay for Identification of Small Molecule Antagonists for Thrombopoietin (TPO) Signaling Pathway (AID 918); settings: TPO-dependent cell signaling reporter, antagonist mode; further: potency means the concentration at half of the fitted maximal effect; nearly all actives have a fitted effect of over 60% in size
Outline: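 Antagonist mode at EC50 TPO (26 pM) in IL-3-free medium; murine Ba/F3 cells with human TPO receptor and GPIIb-promoter luciferase, 24 hrs at 37 C before luminescent detection.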

[22] = molecular target: Muscarinic acetylcholine receptor M1 (Rattus norvegicus) (UniProt P08482); assay: qHTS Assay for Antagonists of Acetylcholine Muscarinic M1 Receptor: Kinetic Measurement of Intracellular Calcium Response (AID 943);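 further: Fluo-4 calcium signal as peak divided by basal fluorescence over 4 min; series mostly up to about 35 µM; nearly all actives have a fitted effect of over 75% in size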
Outline: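 Quantitative HTS in CHO-M1 (rat receptor) cells: 10 min compound exposure ahead of 100 nM carbachol, Fluo-4 fluorescence followed 4 min, value expressed as peak-to-basal ratio.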

[23] = molecular target: Pyruvate kinase (Leishmania mexicana) (UniProt Q27686); assay: qHTS Validation Assay for Inhibitors of Leishmania Mexicana Pyruvate Kinase (AID 945);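 further: 0% = DMSO only neutral control wells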
Outline: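 Purified LmPYK (E451W mutant, 0.2 nM) was incubated 1 h at room temperature with 0.5 mM PEP and 0.1 mM ADP in 50 mM imidazole pH 7.2, 50 mM KCl, 7 mM MgCl2; ATP formed was read by PKLight luminescence, normalized to DMSO wells.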

[24] = molecular target: Pyruvate kinase PKM (Homo sapiens) (UniProt P14618); assay: qHTS Assay for Activators of Human Muscle Pyruvate Kinase (AID 954; active means well fitted curve in the direction sought with a large enough effect, not every such curve was filed as active;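 further: 0% = uninhibited enzyme and -100% = no enzyme or full thiadiazolimine inhibition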)
Outline: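 ATP production by PKM2 detected via luciferase luminescence after 1 h room-temperature reaction (0.1 nM enzyme, PEP at Km 0.5 mM, ADP 0.1 mM, pH 7.2 imidazole buffer). Inhibition scaled to no-enzyme control; activation referenced to 0.3 nM enzyme wells.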

[25] = molecular target: Alpha-galactosidase A (Homo sapiens) (UniProt P06280); assay: Counterscreen for Glucocerebrosidase Inhibitors: qHTS Assay for Human alpha-Galactosidase at pH 4.5 (AID 992); further: 0% is about no effect
Outline: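 Fluorogenic 1536-well qHTS at pH 4.5 (citrate, Tween-20): 2 nM enzyme, 80 uM 4-MU-alpha-galactoside, 20 min room temperature, NaOH/glycine stop. Titration 0.7 nM to 77 uM, data normalized to no-enzyme and full-activity controls, Hill-fitted AC50.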

[26] = molecular target: alpha-glucosidase (Oryza sativa, rice) (UniProt Q653V4); assay: Counterscreen for Glucocerebrosidase Inhibitors: qHTS Assay for Rice alpha-Glucosidase at pH 5.0 (AID 997);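 further: 0% = full activity with enzyme and -100% = basal without enzyme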
Outline: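 Endpoint fluorogenic assay at pH 5.0: compounds (0.7 nM to 77 uM) titrated against 4 nM rice enzyme and 400 uM 4-MU-alpha-glucoside for 20 min at room temperature; NaOH/glycine stop, read ex 365/em 440 nm, Hill-fitted AC50.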

Chain of Cytochrome P450 1A2 (Homo sapiens) (P05177 whole entry, looked up): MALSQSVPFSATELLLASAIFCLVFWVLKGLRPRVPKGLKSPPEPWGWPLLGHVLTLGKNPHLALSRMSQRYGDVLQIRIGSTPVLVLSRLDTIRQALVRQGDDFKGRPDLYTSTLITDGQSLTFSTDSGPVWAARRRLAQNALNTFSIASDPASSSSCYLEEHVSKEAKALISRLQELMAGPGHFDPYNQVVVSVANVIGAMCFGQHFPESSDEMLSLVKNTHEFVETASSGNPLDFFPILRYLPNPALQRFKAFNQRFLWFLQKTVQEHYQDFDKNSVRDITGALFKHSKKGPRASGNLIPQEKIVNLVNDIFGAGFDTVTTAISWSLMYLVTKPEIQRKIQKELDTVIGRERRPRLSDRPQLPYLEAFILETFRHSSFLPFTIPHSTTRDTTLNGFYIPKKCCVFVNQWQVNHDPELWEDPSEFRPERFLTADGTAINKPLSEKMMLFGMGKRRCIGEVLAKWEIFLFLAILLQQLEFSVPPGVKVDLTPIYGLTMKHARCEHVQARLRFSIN
Chain of Ubiquitin carboxyl-terminal hydrolase 1 (Homo sapiens) (O94782 whole entry, looked up): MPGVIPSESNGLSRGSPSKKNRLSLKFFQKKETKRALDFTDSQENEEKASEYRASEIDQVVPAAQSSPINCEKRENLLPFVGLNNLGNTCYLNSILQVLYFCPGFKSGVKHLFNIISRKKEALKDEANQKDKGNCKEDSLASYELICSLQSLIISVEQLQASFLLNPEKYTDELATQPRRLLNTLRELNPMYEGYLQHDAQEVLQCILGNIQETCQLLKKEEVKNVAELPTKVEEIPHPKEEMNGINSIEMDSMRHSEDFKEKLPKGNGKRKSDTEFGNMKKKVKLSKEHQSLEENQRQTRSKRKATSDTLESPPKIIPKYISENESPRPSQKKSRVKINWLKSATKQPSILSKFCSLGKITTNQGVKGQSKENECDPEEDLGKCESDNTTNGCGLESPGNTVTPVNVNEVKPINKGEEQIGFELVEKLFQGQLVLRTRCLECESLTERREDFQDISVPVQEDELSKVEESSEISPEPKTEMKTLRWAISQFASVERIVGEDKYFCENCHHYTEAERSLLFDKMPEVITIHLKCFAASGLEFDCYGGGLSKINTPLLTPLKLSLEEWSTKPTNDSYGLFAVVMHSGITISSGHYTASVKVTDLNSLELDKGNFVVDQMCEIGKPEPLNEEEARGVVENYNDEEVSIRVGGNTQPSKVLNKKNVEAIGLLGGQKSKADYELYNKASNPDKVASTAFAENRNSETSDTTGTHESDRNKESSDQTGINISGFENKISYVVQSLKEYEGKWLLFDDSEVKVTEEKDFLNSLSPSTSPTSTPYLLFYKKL
Chain of DNA dC->dU-editing enzyme APOBEC-3G (Homo sapiens) (Q9HC16 whole entry, looked up): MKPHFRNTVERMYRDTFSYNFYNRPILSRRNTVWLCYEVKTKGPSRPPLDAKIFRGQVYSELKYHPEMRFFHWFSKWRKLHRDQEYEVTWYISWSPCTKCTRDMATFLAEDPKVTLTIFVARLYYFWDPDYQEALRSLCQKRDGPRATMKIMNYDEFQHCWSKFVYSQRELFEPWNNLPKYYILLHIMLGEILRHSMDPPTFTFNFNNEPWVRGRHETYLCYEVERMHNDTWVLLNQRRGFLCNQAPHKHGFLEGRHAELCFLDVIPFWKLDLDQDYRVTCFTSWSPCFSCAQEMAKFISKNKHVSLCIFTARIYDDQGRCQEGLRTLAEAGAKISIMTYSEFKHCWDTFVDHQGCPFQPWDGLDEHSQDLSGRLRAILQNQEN
Chain of 3',5'-cyclic-AMP phosphodiesterase 4B (Homo sapiens) (Q07343 whole entry, looked up): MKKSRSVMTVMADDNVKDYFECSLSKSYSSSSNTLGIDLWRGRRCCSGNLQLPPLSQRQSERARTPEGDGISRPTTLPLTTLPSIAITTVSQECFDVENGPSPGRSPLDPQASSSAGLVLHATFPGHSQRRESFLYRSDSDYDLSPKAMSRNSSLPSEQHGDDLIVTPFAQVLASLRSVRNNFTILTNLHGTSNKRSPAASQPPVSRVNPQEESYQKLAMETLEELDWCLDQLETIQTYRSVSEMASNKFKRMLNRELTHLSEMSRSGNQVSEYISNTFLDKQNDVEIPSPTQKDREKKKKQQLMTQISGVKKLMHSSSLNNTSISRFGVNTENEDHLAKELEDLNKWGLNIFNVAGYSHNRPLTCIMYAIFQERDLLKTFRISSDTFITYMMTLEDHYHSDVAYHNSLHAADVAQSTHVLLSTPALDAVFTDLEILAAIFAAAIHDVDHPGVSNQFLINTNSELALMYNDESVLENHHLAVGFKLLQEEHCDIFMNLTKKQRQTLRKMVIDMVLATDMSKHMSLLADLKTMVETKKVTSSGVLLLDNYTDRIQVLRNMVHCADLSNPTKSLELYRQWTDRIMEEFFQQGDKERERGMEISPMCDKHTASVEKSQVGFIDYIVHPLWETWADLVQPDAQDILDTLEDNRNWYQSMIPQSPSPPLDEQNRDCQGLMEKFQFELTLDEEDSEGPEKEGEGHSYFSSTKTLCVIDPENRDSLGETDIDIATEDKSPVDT
Chain of Cytochrome P450 2C9 (Homo sapiens) (P11712 whole entry, looked up): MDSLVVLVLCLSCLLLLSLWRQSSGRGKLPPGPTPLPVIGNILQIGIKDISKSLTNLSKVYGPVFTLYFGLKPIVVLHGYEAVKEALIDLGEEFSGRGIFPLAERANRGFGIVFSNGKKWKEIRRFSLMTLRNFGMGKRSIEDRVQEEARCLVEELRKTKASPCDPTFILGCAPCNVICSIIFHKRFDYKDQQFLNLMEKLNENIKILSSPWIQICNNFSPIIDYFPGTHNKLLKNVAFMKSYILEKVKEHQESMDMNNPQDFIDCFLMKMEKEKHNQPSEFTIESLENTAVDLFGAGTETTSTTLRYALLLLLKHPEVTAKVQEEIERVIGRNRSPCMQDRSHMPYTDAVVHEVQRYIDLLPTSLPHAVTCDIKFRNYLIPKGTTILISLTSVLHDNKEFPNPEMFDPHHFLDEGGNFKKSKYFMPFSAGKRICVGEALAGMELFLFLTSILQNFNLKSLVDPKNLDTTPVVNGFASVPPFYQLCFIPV
Chain of Cytochrome P450 2D6 (Homo sapiens) (P10635 whole entry, looked up): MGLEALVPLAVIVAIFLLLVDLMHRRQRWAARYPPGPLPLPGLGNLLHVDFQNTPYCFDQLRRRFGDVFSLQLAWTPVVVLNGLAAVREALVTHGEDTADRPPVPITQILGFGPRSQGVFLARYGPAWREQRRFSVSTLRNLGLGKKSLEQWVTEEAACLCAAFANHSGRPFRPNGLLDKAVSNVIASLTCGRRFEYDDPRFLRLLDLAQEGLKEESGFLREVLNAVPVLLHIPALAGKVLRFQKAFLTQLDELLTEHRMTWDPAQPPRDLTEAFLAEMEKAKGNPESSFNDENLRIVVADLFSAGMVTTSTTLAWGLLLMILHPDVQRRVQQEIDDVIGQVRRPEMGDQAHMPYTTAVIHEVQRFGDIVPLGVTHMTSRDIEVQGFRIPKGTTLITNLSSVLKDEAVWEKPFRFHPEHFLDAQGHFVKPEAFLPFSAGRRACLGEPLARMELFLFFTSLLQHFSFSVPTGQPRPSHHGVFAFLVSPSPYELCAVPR
Chain of Cytochrome P450 2C19 (Homo sapiens) (P33261 whole entry, looked up): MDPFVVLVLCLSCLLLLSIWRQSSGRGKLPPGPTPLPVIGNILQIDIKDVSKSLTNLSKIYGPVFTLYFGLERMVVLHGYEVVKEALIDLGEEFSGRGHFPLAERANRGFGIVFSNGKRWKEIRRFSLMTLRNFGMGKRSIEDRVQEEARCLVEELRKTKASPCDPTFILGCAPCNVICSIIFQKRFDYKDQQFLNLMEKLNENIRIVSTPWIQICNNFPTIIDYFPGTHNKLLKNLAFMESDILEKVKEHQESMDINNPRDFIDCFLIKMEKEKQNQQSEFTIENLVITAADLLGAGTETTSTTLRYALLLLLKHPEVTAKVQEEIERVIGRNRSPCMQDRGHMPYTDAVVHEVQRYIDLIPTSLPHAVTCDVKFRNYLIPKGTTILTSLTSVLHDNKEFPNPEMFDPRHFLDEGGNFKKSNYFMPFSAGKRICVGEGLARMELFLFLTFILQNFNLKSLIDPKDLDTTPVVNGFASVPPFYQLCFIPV
Chain of Cytochrome P450 3A4 (Homo sapiens) (P08684 whole entry, looked up): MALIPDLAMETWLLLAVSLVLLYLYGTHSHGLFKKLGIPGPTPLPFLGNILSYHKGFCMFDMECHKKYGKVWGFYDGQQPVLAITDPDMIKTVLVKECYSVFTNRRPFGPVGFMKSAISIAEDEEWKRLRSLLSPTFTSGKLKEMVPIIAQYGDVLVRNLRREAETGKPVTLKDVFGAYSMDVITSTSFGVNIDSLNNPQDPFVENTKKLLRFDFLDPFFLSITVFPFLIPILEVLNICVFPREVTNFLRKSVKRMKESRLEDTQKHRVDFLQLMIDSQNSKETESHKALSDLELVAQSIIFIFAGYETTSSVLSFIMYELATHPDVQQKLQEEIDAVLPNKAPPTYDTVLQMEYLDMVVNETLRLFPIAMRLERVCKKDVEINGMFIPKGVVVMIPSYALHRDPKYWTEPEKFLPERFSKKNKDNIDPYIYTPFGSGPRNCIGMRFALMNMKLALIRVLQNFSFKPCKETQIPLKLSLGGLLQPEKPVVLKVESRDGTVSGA
Chain of Guanine nucleotide-binding protein G(i) subunit alpha-1 (Homo sapiens) (P63096 whole entry, looked up): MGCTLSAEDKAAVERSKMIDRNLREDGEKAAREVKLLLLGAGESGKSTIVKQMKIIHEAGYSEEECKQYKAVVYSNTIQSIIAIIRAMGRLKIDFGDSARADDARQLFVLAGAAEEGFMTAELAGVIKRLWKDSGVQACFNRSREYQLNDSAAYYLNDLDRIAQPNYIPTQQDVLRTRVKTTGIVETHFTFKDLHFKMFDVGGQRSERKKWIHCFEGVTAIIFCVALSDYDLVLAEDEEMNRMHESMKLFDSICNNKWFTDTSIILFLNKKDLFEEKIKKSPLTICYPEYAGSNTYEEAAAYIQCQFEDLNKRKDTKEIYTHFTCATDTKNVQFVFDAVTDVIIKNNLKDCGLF
Chain of N-terminal Xaa-Pro-Lys N-methyltransferase 1 (Homo sapiens) (Q9BV86 whole entry, looked up): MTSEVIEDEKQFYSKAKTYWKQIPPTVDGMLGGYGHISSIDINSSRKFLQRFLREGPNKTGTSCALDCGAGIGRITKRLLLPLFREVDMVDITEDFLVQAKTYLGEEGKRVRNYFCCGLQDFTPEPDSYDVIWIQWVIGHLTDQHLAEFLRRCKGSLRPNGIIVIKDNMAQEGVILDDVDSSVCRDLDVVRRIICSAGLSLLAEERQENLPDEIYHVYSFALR

O=S(c1ccccc1)c1ccc2nnnn2n1 (stereo not given)
active: outcome [1]
inactive: Potency [2] | outcome [3] | outcome [4] | outcome [5] | outcome [6] | outcome [7] | Potency [8] | Potency [9]

OCCNCCCOc1cccc(Cl)c1Cl
inactive: Potency [10] > 46 µM | Potency [11] > 46 µM | Potency [2] | Potency [5] | Potency [12] | Potency [8] | Potency [9]
active: Potency [1] 0.2 µM | Potency [6] 0.158 µM | Potency [7] 3.98 µM

OC[C@H]1O[C@H](n2cnc3c(NC4CCCC4)nc(Cl)nc32)[C@@H](O)[C@@H]1O
inactive: Potency [10] > 46 µM | Potency [2] | Potency [13] | Potency [12] | Potency [8] | Potency [9]
active: Potency [1] 39.8 µM

OC[C@@H]1O[C@@H](n2cnc3c(NC4CCCC4)ncnc32)[C@H](O)[C@H]1O
inactive: Potency [1] | Potency [10] > 46 µM | Potency [11] > 46 µM | Potency [2] | Potency [13] | Potency [12] | Potency [8] | Potency [9]

CC(C)Oc1ccc2c(=O)c3cc(C(=O)O)ccc3oc2c1
inactive: Potency [1] | Potency [10] > 46 µM | Potency [11] > 46 µM | Potency [13] | Potency [8] | Potency [9]

COc1cc(OC)c2cc(-c3ccncc3)cnc2c1
inactive: Potency [10] > 46 µM | Potency [11] > 46 µM | Potency [2] | Potency [13] | Potency [5] | Potency [8]
active: Potency [1] 0.2 µM | Potency [9] 21.2 µM

COc1cccc(NC(=O)/C=C\c2ccc(Cl)cc2)c1
active: Potency [1] 1 µM | Potency [3] 10 µM | Potency [4] 12.6 µM
inactive: Potency [11] > 46 µM | Potency [13] | Potency [5] | Potency [6] | Potency [8] | Potency [9]

CN(CCc1ccc(Cl)c(Cl)c1)C[C@@H](O)COc1ccc(NS(C)(=O)=O)cc1
active: Potency [1] 15.8 µM | Potency [3] 2.51 µM | Potency [7] 2 µM
inactive: Potency [10] > 46 µM | Potency [11] > 46 µM | Potency [2] | Potency [13] | Potency [5] | Potency [8] | Potency [9]

CC(=O)C1CCC2C3CCC4=CC(=O)CCC4(C)C3CCC12C (stereo not given)
inactive: Potency [9] | Potency [14] | Potency [17] | Potency [18] | Z-AUC [19] -0.653
-0.267: Z-AUC ([19]; measured here: PEO4 Z-AUC)
-0.604: Z-AUC ([19]; measured here: PEO1 parental Z-AUC)
active: Potency [15] 20.9 µM | Potency [16] 18.6 µM

CCCCCCCCCCCCC/C=C\[C@@H](O)[C@@H](N)CO
active: Potency [1] 15.8 µM | Potency [21] 10 µM | Potency [12] 50.1 µM
inactive: Potency [11] > 46 µM | Potency [13] | outcome [20] | Potency [4] | Potency [22] | Potency [23] | outcome [24] | outcome [25] | outcome [26] | Potency [8] | Potency [9]
